This note sets out measurements from PubChem BioAssay (NCATS).

Molecules are shown by their SMILES. Inconclusive results are not listed. Activity calls are given as the source filed them. The call rests on the fitted dose curve; in most records, active means well fitted cell-killing curve with a large enough effect; inconclusive means small, poorly fitted or top-dose-only effect, or effect the other way; inactive means flat fitted curve, though single readings scatter.

Holding throughout (assay): Primary qHTS to identify gynecologic anti-cancer compounds using libraries of approved drugs and bioactive compounds (AID 1345084); further: nearly all actives have a fitted effect of over 55% in size
Background: Quantitative high-throughput screening tests each substance at several concentrations.

The test system of assay [1] is Es-2. Particulars: Gynecologic cancer cell panel viability, ATPlite luminescence, 48 h; series mostly up to 57.5 µM. Put shortly: (§1)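 ATP-based viability (ATPlite), 1,000 cells/well, 16 h pre-incubation, 48 h compound at 37 C, 5% CO2, 15 min RT before read.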
On the technique in general: Cellular ATP, detected with luciferase, serves as a proxy for viable cell number.

Assay [2] deals with Hek293T. The settings on record: Gynecologic cancer cell panel viability, ATPlite luminescence, 48 h, control line for the selectivity index; series mostly up to 57.5 µM. Put shortly: as §1
For assay [3], the system named is JEG-3. The settings on record: Gynecologic cancer cell panel viability, ATPlite luminescence, 48 h; series mostly up to 57.5 µM. Put shortly: as §1
For assay [4], the system named is OV90. Particulars: Gynecologic cancer cell panel viability, ATPlite luminescence, 48 h; series mostly up to 57.5 µM. Put shortly: as §1
In assay [5] the test system is Tov-21-G. Particulars: Gynecologic cancer cell panel viability, ATPlite luminescence, 48 h; series mostly up to 57.5 µM. The essentials:
as §1

For assay [6], the system named is Tov112D. Particulars: Gynecologic cancer cell panel viability, ATPlite luminescence, 48 h; series mostly up to 57.5 µM. Put shortly:
as §1

In assay [7] the test system is HeLa. Particulars: Gynecologic cancer cell panel viability, ATPlite luminescence, 48 h; series mostly up to 57.5 µM. Put shortly:
as §1

In assay [8] the test system is PA-1. The settings on record: Gynecologic cancer cell panel viability, ATPlite luminescence, 48 h; series mostly up to 57.5 µM. Put shortly:
as §1

Assay [9] concerns SKOV3. Particulars: Gynecologic cancer cell panel viability, ATPlite luminescence, 48 h; series mostly up to 57.5 µM. The essentials: as §1
Assay [10] concerns CASKI. Particulars: Gynecologic cancer cell panel viability, ATPlite luminescence, 48 h; series mostly up to 57.5 µM. Put shortly:
as §1
Potency means the concentration at half of the fitted maximal effect.

On to `CO[C@@H]1[C@@H](OC)[C@H](C)[C@@](O)(CC(=O)O)O[C@H]1[C@H](C)[C@H]1O[C@@]2(CC[C@@](C)([C@H]3CC[C@@](C)([C@@H]4O[C@@H]([C@H]5O[C@](C)(O)[C@H](C)C[C@@H]5C)C[C@@H]4OC4C[C@H](OC)[C@@H](OC)[C@H](C)O4)O3)O2)C[C@H](O)[C@H]1C` (stereo partly drawn), for which the Potency in assay [1] is 10 µM (active); in assay [2], 2.82 µM (active); in [3] it was 6.31 µM (active); in assay [4] it was 1.78 µM (active); in assay [5] it was 11.2 µM (active); in [6], 11.2 µM (active).
Turning to `CC(C(O)c1ccccc1)N(C)CCOC(c1ccccc1)c1ccccc1` (stereo not drawn), the Potency entry in [1], in assay [7], in assay [8], in assay [5] and in [6] was “inactive” throughout. Moreover, in [9], the Potency was 20 µM (active).
In the case of `CCCCCCCCCCCCCCCCCCNC(=O)OC1CCN(C(=O)OC[C@H](COC(=O)N(Cc2cccc[n+]2CC)C(=O)c2ccccc2OC)OC)CC1`, the Potency in assay [10] was 15.8 µM (active); in [4], 28.2 µM (active); in assay [8] it was 12.6 µM (active); in [9] it was 20 µM (active); in assay [5] it was 25.1 µM (active). Besides, the Potency result in assay [3] was “inactive”.
For `CC(C)=CCC/C(C)=C/CC/C(C)=C/C(=O)OCC(=O)[C@@]1(O)CC[C@H]2[C@@H]3CCC4=CC(=O)C=C[C@]4(C)[C@H]3[C@@H](O)C[C@@]21C`, the Potency entry in assay [10], in assay [7], in assay [3], in assay [4] and in assay [5] was “inactive” throughout. Besides, the Potency in assay [2] was 35.5 µM (active).
As to `CCOC(=O)C1=C(C)NC(C)=C(C(=O)OCC)C1c1ccccc1/C=C/C(=O)OC(C)(C)C`, the Potency result in [1], in [7], in [2], in [3], in assay [4] and in assay [8] was “inactive” each time. For the same compound, the Potency result in assay [5] and in assay [6] was “inactive” in each case.
Consider `CC(C)(C)c1ccc(O)c(O)c1`, for which the Potency is 35.5 µM (active) in assay [4] and 31.6 µM (active) in [9].
As to `O=c1[nH]sc2cc(Cl)ccc12`, the Potency result in assay [10], in [7], in assay [3], in [4] and in assay [6] was “inactive” in each case.
In the case of `CC[N+](CC)(CC)CCOC(=O)C(C1CCCC1)C1CCCC1`, the Potency entry in assay [1], in [7], in assay [2], in assay [3], in assay [9] and in assay [5] was “inactive” throughout. The Potency result in [6] is “inactive”.
`CN1CCCN(C(c2ccccc2)c2ccc(Cl)cc2)CC1` (stereo not drawn): the Potency entry in assay [1], in assay [7], in [3], in [8] and in [5] was “inactive” in each case. Besides, the Potency in [6] was 31.6 µM (active).
Turning to `O=C1NCCN1CCN1CCC(c2cn(-c3ccc(F)cc3)c3ccc(Cl)cc23)CC1`, the Potency in assay [10] was 35.5 µM (active); in [2], 31.6 µM (active); in assay [9], 28.2 µM (active).
In the case of `CCN(CC)CCOc1ccc(/C(=C(\Cl)c2ccccc2)c2ccccc2)cc1`, the Potency entry in assay [10], in [7], in assay [3] and in assay [6] was “inactive” throughout. Further, the Potency in [4] was 14.1 µM (active).
Turning to `Cc1cccc(N(C)C(=S)Oc2ccc3c(c2)C2CCC3C2)c1` (stereo not drawn), the Potency result in assay [10], in [7], in [2], in assay [3], in [8] and in [9] was “inactive” throughout. Moreover, the Potency result in assay [5] and in [6] was “inactive” throughout. The Potency in assay [4] was 35.5 µM (active).
Regarding `Cc1cc(OCCOCC[N+](C)(C)Cc2ccccc2)ccc1C(C)(C)CC(C)(C)C`, the Potency result in assay [1], in assay [7], in assay [3] and in assay [5] was “inactive” in each case.
As for `CCCCCCCCCCCCCCCC[N+](C)(C)Cc1ccccc1`, the values for the Potency in assay [7], in [4] and in [8] were 25.1 µM (active), 25.1 µM (active) and 15.8 µM (active), respectively. In assay [3], the Potency result is “inactive”.
With `O=C(Nc1ccc(Cl)cc1)Nc1ccc(Cl)c(C(F)(F)F)c1`, the Potency in [1] was 28.2 µM (active); in assay [7], 14.1 µM (active); in [2], 14.1 µM (active); in assay [4] it was 25.1 µM (active); in assay [6] it was 31.6 µM (active). Further, in assay [3], the Potency entry is “inactive”.
`COC(=O)c1cc(Cl)ccc1NS(=O)(=O)C(F)(F)F`: the Potency result in [10], in assay [2], in [3], in assay [4], in assay [8] and in assay [9] was “inactive” throughout.
Consider `O=[N+]([O-])c1ccc(O)c2ncccc12`, for which the Potency entry in assay [7] and in assay [3] was “inactive” each time. For the same compound, the Potency in assay [6] is 28.2 µM (active).
For the compound `O=C1NC(=O)/C(=C/c2ccc3c(c2)OC(F)(F)O3)S1`, the Potency entry in assay [10], in assay [2], in assay [9], in assay [5] and in assay [6] was “inactive” in each case.
Consider `Nc1cccc2c(N)cccc12`, for which the Potency entry in assay [1], in [7] and in assay [2] was “inactive” throughout. The Potency in assay [4] was 20 µM (active).
Turning to `CC(=O)N(CC(=O)N(C)C)c1ccccc1`, the Potency entry in assay [1], in assay [7], in assay [2], in assay [9] and in assay [5] was “inactive” in each case.
With `CC(=O)Nc1ccn(C2COC(COC(=O)c3ccccc3)O2)c(=O)n1` (stereo not drawn), the Potency result in [10], in [7], in assay [2], in assay [3], in assay [8] and in assay [9] was “inactive” in each case. Besides, the Potency entry in [5] is “inactive”.
